Here are results for 30 molecules from PubChem BioAssay AID743361 (Molecular Libraries Program, Specialized Chemistry Center, …, 2014).

The structures appear in SMILES notation. The source made the active and inactive calls. No rule for the calls is given here.

The nature of this assay: cell-free Rh123 fluorescence quenching read-out – biochemical, dry powder samples, uHTS hits, counter-screen for mtPTP inhibitor project, dose response (AID 743361). To be noted: Rhodamine 123 fluorescence quenching counterscreen. (Counterscreens check selectivity or assay interference.)
`CN1CCN(CCc2ccc(NS(=O)(=O)c3ccc(F)c(Cl)c3)cc2)CC1`: the IC50 is > 100 µM (inactive). Turning to `COc1ccc(Cl)c(C(=O)Nc2cccc(CN3CCN(C(=O)OC(C)(C)C)CC3)c2)c1`, the IC50 was > 100 µM (inactive).

For the molecule `COc1ccc(Cl)c(C(=O)Nc2ccc(CN3CCOCC3)cc2)c1`, the IC50 is > 100 µM (inactive). To `CN1CCN(c2ccccc2NC(=O)c2ccc(OCc3ccccc3)cc2)CC1` belongs > 100 µM (inactive). `COc1ccc(Cl)cc1C(=O)Nc1ccc(CCN2CCNCC2)cc1`: the IC50 is > 100 µM (inactive).

As to `COc1ccc(Cl)cc1S(=O)(=O)Nc1ccc(CCN2CCN(C)CC2)cc1`, the IC50 was > 100 µM (inactive). For `O=C(Nc1ccc(CN2CCCCC2)cc1)c1cc(Cl)ccc1O` the value was > 100 µM (inactive); for `COc1ccc(NC(=O)c2cc(-c3cccc(O)c3)on2)cc1Cl`, > 100 µM (inactive).

Consider `COc1ccc(NC(=O)c2cc(Cl)cc(Cl)c2OC)cc1`, for which the IC50 is > 100 µM (inactive).

Turning to `O=S(=O)(Nc1ccc(CN2CCCCC2)cc1)c1cc(Cl)cc(Cl)c1`, the IC50 is > 100 µM (inactive).

On to `Cc1cc(NC(=O)c2cc(-c3ccc(F)cc3)on2)no1`, for which the IC50 is > 100 µM (inactive). With `O=S(=O)(Nc1ccc(CCN2CCCCC2)cc1)c1cccc(Cl)c1`, the IC50 was > 100 µM (inactive). To `O=C(Nc1ccc(Cl)cc1)c1cc(-c2cccc(O)c2)on1` belongs > 100 µM (inactive); to `O=C(Nc1ccc(OCc2ccccc2)c(Cl)c1)c1cc(-c2cccc(O)c2)on1`, > 100 µM (inactive). To `O=C(Nc1ccc(Br)cc1)c1cc(C2CC2)on1` belongs > 100 µM (inactive); to `COc1ccc(Cl)cc1C(=O)Nc1cccc(CN2CCNCC2)c1`, > 100 µM (inactive). For `COc1ccc(Cl)cc1C(=O)Nc1ccccc1` the value was > 100 µM (inactive); for `COc1ccc(Cl)cc1C(=O)Nc1ccc(CN2CCOCC2)cc1`, > 100 µM (inactive); for `O=C(Nc1ccc(CN2CCCCC2)cc1)c1cc(OCc2ccccc2)ccc1Cl`, 76.2 µM (active). For `COc1ccc(Cl)cc1S(=O)(=O)Nc1ccc(N2CCN(C)CC2)cc1`, the IC50 was > 100 µM (inactive).

For the molecule `O=C(Nc1ccc(Cl)cc1)c1cc(-c2ccccc2)on1`, the IC50 is > 100 µM (inactive). For the molecule `COc1ccc(Cl)cc1C(=O)Nc1ccc(CN2CCN(C)CC2)cc1`, the IC50 was > 100 µM (inactive). For `O=C(Nc1ccc(CN2CCCCC2)cc1)c1ccc(Cl)c(OCc2ccccc2)c1` the value was 28.2 µM (active). For `COc1ccc(Cl)c(C(=O)Nc2ccc(CCN3CCCCC3)cc2)c1` the value was > 100 µM (inactive); for `O=C(Nc1ccc(CN2CCCCC2)cc1)c1cccc(Cl)c1`, > 100 µM (inactive). To `COc1ccc(Cl)c(C(=O)Nc2ccc(CCN3CCOCC3)cc2)c1` belongs > 100 µM (inactive). On to `CC1CCN(CCCC(=O)c2ccc(Br)cc2)CC1`, for which the IC50 is > 100 µM (inactive). Turning to `O=C(Nc1cc(Cl)ccc1Cl)c1cc(-c2cccc(O)c2)on1`, the IC50 was 38.7 µM (active). As to `Cc1c(Cl)cccc1NC(=O)c1cc(-c2cccc(O)c2)on1`, the IC50 was > 100 µM (inactive). Take `COc1cccc(-c2cc(C(=O)Nc3cc(Cl)ccc3C)no2)c1`: the IC50 was > 100 µM (inactive).

As a reminder, the IC50 is the concentration at which inhibition is half-maximal.
